The record followed here is PubChem BioAssay (NCATS).

Each structure is given as a SMILES string. Records with an inconclusive call do not appear. A number with no mark means an inactive call. Active and inactive are the calls of the source. Calls follow the shape of the dose curve; as a rule, active = well fitted curve in the direction sought with a large enough effect; inconclusive = small, poorly fitted or top-dose-only effect, or another doubt; inactive = no such curve, though single readings can be large; an effect the other way counts as inactive or inconclusive.

Experiment [1] in a line: P-glycoprotein substrates identified in KB-8-5-11 adenocarcinoma cell line, qHTS therapeutic library screen (AID 1346987). Also: nearly all actives have a fitted effect of over 65% in size. As to activity change, negative = cytotoxicity: series mostly up to about 44 µM. The procedure, abridged:
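In this qHTS, P-gp-rich KB-8-5-11 cells received library compounds across a concentration range. Viability was quantified by luminescence after 72 h at 37 degree C.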
Background: In qHTS, concentration-response curves come from the screen itself.

For experiment [2], the system named is Zika virus NS2B-NS3 protease (unlinked complex). Kind of experiment: Primary screen GU Rhodamine qHTS for Zika virus inhibitors: Unlinked NS2B-NS3 protease assay (AID 1347159). Also: nearly all actives have a fitted effect of over 60% in size. Also: potency is read from the fitted curve at half-maximal effect. The procedure, abridged: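 Enzyme 25 nM in Tris-HCl pH 8.0 + 0.01% Tween 20; compounds up to 114 microM, 15 min RT dark; + Rhod110 substrate 1.5 microM; read t0 and 15 min; delta fluorescence → % inhibition → 4-parameter Hill fit.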

Experiment [3] concerns Zika virus NS2B-NS3 protease (linked construct). Kind of experiment: Primary screen NINDS Rhodamine qHTS for Zika virus inhibitors (AID 1347160). Also: nearly all actives have a fitted effect of over 55% in size. Also: potency is read from the fitted curve at half-maximal effect. In a few lines:
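Enzyme (25 nM, linked NS2B-NS3) was preincubated 15 min with compound in 10 mM Tris-HCl pH 8.0, 0.01% Tween 20. Rhodamine110 substrate (1.5 microM) was then added and fluorescence read at start and after 15 min.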
% is scaled to controls: 0 for no effect and ±100 for the full control effect.

On to `COc1cc(C(C)=O)ccc1O[C@@H]1O[C@H](CO[C@@H]2OC[C@@H](O)[C@H](O)[C@H]2O)[C@@H](O)[C@H](O)[C@H]1O`, for which the Potency result in experiment [1], in experiment [2] and in experiment [3] was “inactive” throughout.
With `CC1(C)CCC[C@@]2(C)[C@H]1[C@H](O)C=C(CO)[C@]2(O)CO`, the Potency result in experiment [1], in experiment [2] and in experiment [3] was “inactive” each time.
With `CC(=O)O[C@@H]1[C@H](OC(C)=O)C[C@@]2(C)C(CC[C@@H](C)[C@]23Cc2c(O)cc4c(c2O3)CN([C@@H](CCC(=O)O)C(=O)O)C4=O)C1(C)C` (stereo not given in full), the Potency result in experiment [1], in experiment [2] and in experiment [3] was “inactive” in each case.
For the compound `COc1cc([C@H]2OC[C@](O)(Cc3ccc(O[C@@H]4O[C@H](CO)[C@@H](O)[C@H](O)[C@H]4O)c(OC)c3)[C@@H]2CO)ccc1O`, the Potency result in experiment [1], in experiment [2] and in experiment [3] was “inactive” in each case.
On to `CCCC(C(=O)O)c1c(C)nc2ccc(Cl)cc2c1-c1ccccc1` (stereo not given), for which the Potency result in experiment [1] was “inactive”. Also, the Potency in experiment [2] was 31.6 µM (active); in experiment [3], 14.1 µM (active).
As to `Cc1c(NC(=O)N2CCOCC2)ccc2c1c1ccccc1n2C(C)C`, the Potency result in experiment [1], in experiment [2] and in experiment [3] was “inactive” throughout.
For `C[C@@H]1O[C@@H](OC(=O)Cc2ccccc2)[C@H](O)[C@H](O)[C@H]1O`, the Potency result in experiment [1], in experiment [2] and in experiment [3] was “inactive” throughout.
Regarding `C=C1CCC2[C@](C)(CO)CCC[C@@]2(C)[C@@H]1CCC1=CCOC1=O` (stereo not given in full), the Potency result in experiment [1], in experiment [2] and in experiment [3] was “inactive” in each case.
For `CC(=O)OC(C)(C)/C=C/C(=O)[C@](C)(O)C1[C@H](O)C[C@@]2(C)[C@@H]3CC=C4[C@@H](C[C@H](O[C@@H]5O[C@H](CO)[C@@H](O)[C@H](O)[C@H]5O)C(=O)C4(C)C)[C@]3(C)C(=O)C[C@]12C` (stereo not given in full), the Potency result in experiment [1], in experiment [2] and in experiment [3] was “inactive” throughout.
For the compound `COc1cc(CO)ccc1O[C@@H]1O[C@H](CO)[C@@H](O)[C@H](O)[C@H]1O`, the Potency entry in experiment [1], in experiment [2] and in experiment [3] was “inactive” each time.
With `CC1CCC2(C(=O)O)CCC3(C)C(=CCC4C5(C)CCC(O)C(C)(C(=O)O)C5CCC43C)C2C1(C)O` (stereo not given), the Potency entry in experiment [1] and in experiment [2] was “inactive” in each case.
With `COC(=O)C1=COC(OC2OC(CO)C(O)C(O)C2O)C2C(C)C(OC(=O)/C=C/c3ccc(O)cc3)C(O)C12` (stereo not given), the Potency entry in experiment [1] and in experiment [3] was “inactive” each time. Besides, in experiment [2], the Potency was 28.2 µM (active).
As to `C=C1CC2C(C)(CCC(=O)O)C(C(C)(C)O)CCC2(C)C2(C(=O)OC)C(=O)C(C)(O)C(=O)C12C` (stereo not given), the Potency result in experiment [1], in experiment [2] and in experiment [3] was “inactive” throughout.
On to `NC(=O)c1ccc(F)c2c1C[C@@H](N(C1CCC1)C1CCC1)CO2`, for which the Potency entry in experiment [1], in experiment [2] and in experiment [3] was “inactive” in each case.
Turning to `Cc1cc(-n2c(=O)[nH]c(=O)n(C)c2=O)ccc1Oc1ccc(SC(F)(F)F)cc1`, in experiment [1], the Potency result was “inactive”. In addition, the Potency in experiment [2] is 15.8 µM (active).
For the compound `CC1=CC(=O)CC(C)(C)[C@@]1(O)/C=C/C(C)O[C@@H]1O[C@H](CO)[C@@H](O)[C@H](O)[C@H]1O` (stereo not given in full), the Potency entry in experiment [1], in experiment [2] and in experiment [3] was “inactive” each time.
Turning to `NCCCCN(Cc1nc2ccccc2[nH]1)[C@H]1CCCc2cccnc21`, the Potency result in experiment [1], in experiment [2] and in experiment [3] was “inactive” in each case.
Take `COC(O)(CC(C)C)C1Oc2cc(C)[nH]c(=O)c2O1` (stereo not given): the Potency result in experiment [1], in experiment [2] and in experiment [3] was “inactive” in each case.
Regarding `Oc1ccc(CC2NCCc3cc(O)c(O)cc32)cc1` (stereo not given), the Potency result in experiment [1], in experiment [2] and in experiment [3] was “inactive” in each case.
As for `COC(=O)C1=CO[C@@H](O[C@@H]2O[C@H](CO)[C@@H](O)[C@H](O)[C@H]2O)[C@H]2[C@@H]1[C@H](O)[C@H](O)[C@]2(C)O`, the Potency result in experiment [1] and in experiment [2] was “inactive” throughout.
Turning to `COc1ccc(/C=C/C(=O)O[C@@H]2[C@@H](O[C@@H]3O[C@H](CO)[C@@H](O)[C@H](O)[C@H]3O)[C@@H](O)[C@H](O[C@H]3C4C=CO[C@@H](O[C@@H]5O[C@H](CO)[C@@H](O)[C@H](O)[C@H]5O)C4[C@@]4(CO)O[C@@H]34)O[C@H]2C)cc1` (stereo not given in full), the activity change, negative = cytotoxicity in experiment [1] was 2.62% [at 9.29 µM]. The Potency result in experiment [2] and in experiment [3] was “inactive” in each case.
For the compound `C[C@@H]1C[C@@H](O)[C@@]2(CO)C(CO)=CCC[C@@H]2[C@@]12C[C@@H](c1ccoc1)OC2=O`, the Potency result in experiment [1], in experiment [2] and in experiment [3] was “inactive” each time.
In the case of `O=C(OC[C@H]1O[C@H](O[C@]2(CO)O[C@H](CO)[C@@H](O)[C@@H]2O)[C@H](O)[C@@H](O)[C@@H]1O)c1ccc(O)cc1`, the Potency result in experiment [1], in experiment [2] and in experiment [3] was “inactive” throughout.
With `O=C(Nc1ccc(N2CCC(C(=O)N3CCOCC3)CC2)cc1)c1cnc(Oc2ccccc2)nc1`, the Potency result in experiment [1], in experiment [2] and in experiment [3] was “inactive” in each case.
Turning to `CCOC(=O)C(CCc1ccccc1)NC1CCCN2CCCC(C(=O)O)N2C1=O` (stereo not given), the Potency result in experiment [1], in experiment [2] and in experiment [3] was “inactive” each time.
In the case of `O=C(NC/C=C/CN1CCN(c2cccc(Cl)c2Cl)CC1)c1ccc(-c2ccccn2)cc1`, the Potency entry in experiment [1], in experiment [2] and in experiment [3] was “inactive” each time.
